Measured values from PubChem BioAssay (EPA / NIEHS).
Several values for one entry are separate records, joined by “and”; a condition that tells them apart may be missing. Identical values can stand only once. The source holds several records for some structures; these can differ, active in one and inactive in another. Activity calls are given as the source filed them. Rule for the calls: active = hit-call score of the fitted dose curve at least 0.9, where 1 is the maximum; inactive = score below 0.9.

Legend:
[1] = read-out: Interferon-gamma inducible Protein 10 (IP10), CXCL10 (gene 3627); test: BSK_hDFCGF_IP10: BioMAP Diversity Plus: hDFCGF Assay for Interferon-gamma inducible Protein 10 (IP10) Biomarker Activity (AID 2283053); conditions: primary human foreskin fibroblasts; actives raise or lower the signal
In short: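 Primary foreskin fibroblasts, human; 24 h compound exposure; IP-10 by ELISA; bidirectional fit vs DMSO.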

[2] = read-out: Urokinase-type plasminogen activator receptor (uPAR), PLAUR (gene 5329); test: BSK_CASM3C_uPAR: BioMAP Diversity Plus: CASM3C Assay for Urokinase-type plasminogen activator receptor (uPAR) Biomarker Activity (AID 2283054); conditions: primary human coronary artery smooth muscle cells; actives raise or lower the signal;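 note: cell-surface uPAR protein level quantified by ELISA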
[3] = read-out: Vascular cell adhesion molecule 1 (VCAM1), VCAM1 (gene 7412); test: BSK_CASM3C_VCAM1: BioMAP Diversity Plus: CASM3C Assay for Vascular cell adhesion molecule 1 (VCAM1) Biomarker Activity (AID 2283055); conditions: primary human coronary artery smooth muscle cells; actives raise or lower the signal;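 note: VCAM-1 protein level quantified by ELISA on the cells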
[4] = read-out: Collagen III, COL3A1 (gene 1281); test: BSK_hDFCGF_CollagenIII: BioMAP Diversity Plus: hDFCGF Assay for Collagen III Biomarker Activity (AID 2283056); conditions: primary human foreskin fibroblasts; actives raise or lower the signal
In short: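 Cells: human foreskin fibroblasts, primary. Dosing followed by 24 h incubation, then ELISA for collagen III. Both increases and decreases scored relative to DMSO.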

[5] = read-out: Epidermal growth factor receptor (EGFR), EGFR (gene 1956); test: BSK_hDFCGF_EGFR: BioMAP Diversity Plus: hDFCGF Assay for Epidermal growth factor receptor (EGFR) Biomarker Activity (AID 2283057); conditions: primary human foreskin fibroblasts; actives raise or lower the signal
In short: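 hDFCGF system, primary human foreskin fibroblasts; compound 24 h; EGFR measured by ELISA; DMSO = negative control/baseline; bidirectional fitting.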

[6] = read-out: Interleukin-8 (IL8), CXCL8 (gene 3576); test: BSK_hDFCGF_IL8: BioMAP Diversity Plus: hDFCGF Assay for Interleukin-8 (IL8) Biomarker Activity (AID 2283058); conditions: primary human foreskin fibroblasts; actives raise or lower the signal
In short: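 IL-8 levels from compound-treated primary human fibroblasts were read by ELISA at 24 h, with DMSO serving as baseline for bidirectional fitting.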

[7] = BSK_hDFCGF_Proliferation: Cell Proliferation Assessment in the BioMAP Diversity Plus: hDFCGF Assay (AID 2283059); conditions: primary human foreskin fibroblasts;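 note: curves fitted for both rise and fall of signal versus DMSO baseline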
In short: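 This proliferation readout used SRB total-protein staining of human foreskin fibroblasts […], normalized to DMSO with bidirectional curve fitting.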

[8] = read-out: Macrophage colony-stimulating factor (MCSF), CSF1 (gene 1435); test: BSK_hDFCGF_MCSF: BioMAP Diversity Plus: hDFCGF Assay for Macrophage colony-stimulating factor (MCSF) Biomarker Activity (AID 2283060); conditions: primary human foreskin fibroblasts; actives raise or lower the signal
In short: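 M-CSF levels, determined by ELISA, are taken at 24 h after dosing human skin fibroblasts. Responses in either direction are fitted with DMSO serving as the baseline.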

[9] = BSK_hDFCGF_SRB: Viability Assessment in the BioMAP Diversity Plus: hDFCGF Assay (AID 2283061); conditions: primary human foreskin fibroblasts;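 note: cells exposed to compound for 24 h before the read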
In short: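 Cells were dosed with test chemical, cultured 24 h, fixed with 10% TCA, then stained with 0.1% SRB and read at 560 nm. The fibroblasts were human foreskin primary cells, and DMSO served as baseline.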

[10] = read-out: Monokine induced gamma interferon (MIG), CXCL9 (gene 4283); test: BSK_hDFCGF_MIG: BioMAP Diversity Plus: hDFCGF Assay for Monokine induced gamma interferon (MIG) Biomarker Activity (AID 2283063); conditions: primary human foreskin fibroblasts; actives raise or lower the signal
In short: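 MIG signal, determined by ELISA, reflects 24 h chemical exposure of human skin primary fibroblasts. DMSO serves as negative control and baseline.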

[11] = read-out: Vascular cell adhesion molecule 1 (VCAM1), VCAM1 (gene 7412); test: BSK_hDFCGF_VCAM1: BioMAP Diversity Plus: hDFCGF Assay for Vascular cell adhesion molecule 1 (VCAM1) Biomarker Activity (AID 2283065); conditions: primary human foreskin fibroblasts; actives raise or lower the signal;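 for AC50: VCAM-1 protein level quantified by ELISA after 24 h chemical exposure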
In short: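 Cells are dosed, cultured for 24 h, then VCAM-1 is quantified by ELISA; signal increases and decreases are both fitted relative to DMSO.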

[12] = read-out: Plasminogen activator inhibitor-1 (PAI1), SERPINE1 (gene 5054); test: BSK_hDFCGF_PAI1: BioMAP Diversity Plus: hDFCGF Assay for Plasminogen activator inhibitor-1 (PAI1) Biomarker Activity (AID 2283066); conditions: primary human foreskin fibroblasts; actives raise or lower the signal
In short: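 Primary dermal fibroblasts (human foreskin), hDFCGF system; compound 24 h; PAI-1 by ELISA; bidirectional fit vs DMSO control.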

[13] = read-out: Intercellular Adhesion Molecule 1 (ICAM1), ICAM1 (gene 3383); test: BSK_KF3CT_ICAM1: BioMAP Diversity Plus: KF3CT Assay for Intercellular Adhesion Molecule 1 (ICAM1) Biomarker Activity (AID 2283067); conditions: primary human keratinocytes with fibroblasts; actives raise or lower the signal
In short: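 Dose the keratinocyte/fibroblast co-culture, wait 24 h, measure ICAM-1 by ELISA, then fit increases or decreases against DMSO. Cytotoxicity is checked in parallel cultures by SRB total-protein staining.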

[14] = read-out: Interferon-gamma inducible Protein 10 (IP10), CXCL10 (gene 3627); test: BSK_KF3CT_IP10: BioMAP Diversity Plus: KF3CT Assay for Interferon-gamma inducible Protein 10 (IP10) Biomarker Activity (AID 2283068); conditions: primary human keratinocytes with fibroblasts; actives raise or lower the signal
In short: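 Signal is secreted/surface IP-10 by ELISA in a human primary skin co-culture of keratinocytes and foreskin fibroblasts, taken 24 h post-dosing; DMSO served as negative control.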

[15] = BSK_KF3CT_SRB: Viability Assessment in the BioMAP Diversity Plus: KF3CT Assay (AID 2283069); conditions: primary human keratinocytes with fibroblasts;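 note: total protein by sulforhodamine B staining as a cytotoxicity measure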
In short: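 Human primary keratinocyte plus foreskin fibroblast co-culture exposed to chemicals for 24 h. Total protein measured by 0.1% sulforhodamine B staining after 10% TCA fixation, read at 560 nm; bidirectional fitting versus DMSO baseline.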

[16] = read-out: Interleukin-1 alpha (IL1a), IL1A (gene 3552); test: BSK_KF3CT_IL1a: BioMAP Diversity Plus: KF3CT Assay for Interleukin-1 alpha (IL1a) Biomarker Activity (AID 2283070); conditions: primary human keratinocytes with fibroblasts; actives raise or lower the signal
In short: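 Human keratinocyte plus foreskin fibroblast primary co-culture, sampled 24 h after chemical dosing. IL-1a measured by ELISA; responses fitted bidirectionally against DMSO baseline (negative control), so gain or loss of signal both count.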

[17] = read-out: TIMP metallopeptidase inhibitor 2 (TIMP2), TIMP2 (gene 7077); test: BSK_KF3CT_TIMP2: BioMAP Diversity Plus: KF3CT Assay for TIMP metallopeptidase inhibitor 2 (TIMP2) Biomarker Activity (AID 2283071); conditions: primary human keratinocytes with fibroblasts; actives raise or lower the signal
In short: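 Cells: human keratinocytes co-cultured with foreskin fibroblasts. Treat with chemical, 24 h. Measure TIMP-2 by ELISA; fit curves bidirectionally vs DMSO baseline.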

[18] = read-out: Transforming growth factor beta 1 (TGFb1), TGFB1 (gene 7040); test: BSK_KF3CT_TGFb1: BioMAP Diversity Plus: KF3CT Assay for Transforming growth factor beta 1 (TGFb1) Biomarker Activity (AID 2283072); conditions: primary human keratinocytes with fibroblasts; actives raise or lower the signal
In short: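 Primary human skin cells (keratinocytes, foreskin fibroblasts) were co-cultured, exposed to test chemical and sampled at 24 h. TGF-b1 levels were measured by ELISA and fitted bidirectionally relative to DMSO.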

[19] = read-out: TIMP metallopeptidase inhibitor 1 (TIMP1), TIMP1 (gene 7076); test: BSK_hDFCGF_TIMP1: BioMAP Diversity Plus: hDFCGF Assay for TIMP metallopeptidase inhibitor 1 (TIMP1) Biomarker Activity (AID 2283062); conditions: primary human foreskin fibroblasts; actives raise or lower the signal
In short: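 Fibroblasts from human foreskin are treated with test chemical and harvested at 24 h. TIMP-1 is quantified by ELISA, and gain or loss of signal is scored against DMSO.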

[20] = read-out: Matrix Metallopeptidase 1 (MMP1), MMP1 (gene 4312); test: BSK_hDFCGF_MMP1: BioMAP Diversity Plus: hDFCGF Assay for Matrix Metallopeptidase 1 (MMP1) Biomarker Activity (AID 2283064); conditions: primary human foreskin fibroblasts; actives raise or lower the signal
In short: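 Primary human foreskin fibroblasts in the hDFCGF system were dosed with test chemical, and MMP1 was measured by ELISA 24 h later. Values come from bidirectional curve fitting against the DMSO baseline.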

Measured: AC50

C=CC(=O)NCNC(=O)C=C
inactive: [1] | [2] | [3] | [4] | [5] | [6] | [7] | [8] | [9] | [10] | [11] | [12] | [13] | [14] | [15] | [16] | [17] | [18]

CC1=C2C[C@H]3[C@@H](CC=C4C[C@@H](O)CC[C@@]43C)[C@@H]2CC[C@]12O[C@@H]1C[C@H](C)CN[C@H]1[C@H]2C
inactive: [1] | [2] | [3] | [4] | [5] | [6] | [7] | [8] | [9] | [10] | [11] | [12] | [13] | [14] | [15] | [16] | [17] | [18]

Cc1cccc(C)c1N
inactive: [1] | [2] | [3] | [4] | [5] | [7] | [8] | [9] | [19] | [10] | [20] | [11] | [12] | [13] | [14] | [15] | [16] | [17] | [18]

CC(C)(O)C(=O)Nc1ccc([N+](=O)[O-])c(C(F)(F)F)c1
inactive: [1] | [2] | [3] | [4] | [5] | [6] | [7] | [8] | [9] | [19] | [10] | [11] | [12] | [13] | [14] | [15] | [16] | [17] | [18]

Clc1ccc(Cl)cc1
inactive: [1] | [2] | [3] | [4] | [5] | [6] | [7] | [8] | [9] | [19] | [10] | [11] | [12] | [13] | [14] | [15] | [17] | [18]

O=C(O)C(F)(F)C(F)(F)C(F)(F)C(F)(F)C(F)(F)C(F)(F)C(F)(F)C(F)(F)F
inactive: [1] | [2] | [3] | [4] | [5] | [8] | [9] | [10] | [11] | [12] | [13] | [15] | [16] | [17] | [18]
active: [1] 32.4 µM and 43.4 µM | [4] 7.13 µM | [7] 34.2 µM and 20.8 µM and 46.7 µM | [10] 19 µM | [11] 48.5 µM | [14] 30.2 µM and 54.7 µM and 47.3 µM | [16] 7.86 µM and 30 µM

O=S(=O)(O)C(F)(F)C(F)(F)C(F)(F)C(F)(F)C(F)(F)C(F)(F)F
inactive: [1] | [2] | [3] | [4] | [5] | [6] | [7] | [8] | [9] | [10] | [20] | [11] | [12] | [13] | [14] | [15] | [17] | [18]

O=C(O)C(F)(F)C(F)(F)C(F)(F)C(F)(F)C(F)(F)C(F)(F)C(F)(F)C(F)(F)C(F)(F)F
inactive: [2] | [3] | [5]
active: [1] 28.5 µM and 29.1 µM and 32.8 µM | [3] 41.3 µM and 30 µM | [4] 29.7 µM and 30 µM | [5] 7.6 µM | [7] 13.5 µM and 16.5 µM and 17.1 µM | [8] 30.4 µM and 21.9 µM and 21.6 µM | [9] 28.5 µM and 48.8 µM and 49 µM | [10] 33 µM and 36.5 µM and 37.9 µM | [20] 33.3 µM and 26.9 µM and 40.3 µM | [11] 31.2 µM and 17.9 µM and 19.4 µM | [12] 33.1 µM and 38.3 µM and 47 µM | [13] 36.7 µM and 45.8 µM and 54.9 µM | [14] 17.3 µM and 46.9 µM and 40.5 µM | [15] 33.1 µM and 50.3 µM and 50.8 µM | [17] 31 µM and 45 µM and 44.7 µM | [18] 30.8 µM

O=C(O)C(F)(F)C(F)(F)C(F)(F)C(F)(F)C(F)(F)F
inactive: [1] | [2] | [3] | [4] | [5] | [6] | [7] | [8] | [9] | [19] | [10] | [11] | [12] | [13] | [14] | [15] | [16] | [17] | [18]

Oc1ccc(Cl)cc1Cl
inactive: [1] | [2] | [3] | [4] | [5] | [6] | [7] | [8] | [9] | [19] | [10] | [11] | [12] | [13] | [14] | [15] | [16] | [17] | [18]

O=C(NC(=O)c1c(F)cccc1F)Nc1cc(Cl)c(OC(F)(F)C(F)F)c(Cl)c1
inactive: [1] | [2] | [3] | [4] | [5] | [6] | [7] | [8] | [9] | [10] | [20] | [11] | [12] | [13] | [14] | [15] | [17] | [18]
